Assay [1] in a line: qHTS assay to identify small molecule agonists of the hypoxia (HIF-1) signaling pathway (AID 1224846; active = well fitted activation curve with a large enough effect in the signal ratio in the repeat runs, not every such curve was filed as active; the % refers to the signal ratio). The procedure, abridged: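 Compounds added to ME-180 cells carrying hypoxia-response-element beta-lactamase reporter (0.5% dialyzed FBS, 5 h preplating), 17 h at 37C; agonist activity detected by CCF4-AM B/G FRET read-out.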
In general terms: In qHTS, concentration-response curves come from the screen itself.

Assay [2] can be described thus: qHTS assay to identify small molecule agonists of H2AX - cell viability counter screen (AID 1224847; calls by dose curve; also: nearly all actives have a fitted effect of over 30% in size; also: potency is read from the fitted curve at half-maximal effect; as to activity change, negative = cytotoxicity: top concentration of the series differs between compounds). The procedure, abridged:
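Wild-type CHO-K1 cells (10% FBS medium) were plated overnight at 37C, exposed to compounds at 15 concentrations for 3 hr at 37C (0.76% DMSO final), and viability was read as CellTiter-Glo luminescence after 30 min at room temperature.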

The nature of assay [3]: qHTS RealTime-Glo MT Cell Viability Assay in HepG2 cells - 24 hour (AID 1224867). Also: nearly all actives have a fitted effect of over 50% in size. Also: potency is read from the fitted curve at half-maximal effect. The procedure, abridged:
(§1)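 Compound treatment began 5 h after plating HepG2 cells (600/well) with NanoLuc luciferase and prosubstrate. Plates stayed at 37 C for 40 h; luminescence was captured at six time points, 0 h through 40 h.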

A short description of assay [4]: qHTS RealTime-Glo MT Cell Viability Assay in HEK293 cells - 32 hour (AID 1224868). Also: nearly all actives have a fitted effect of over 50% in size. Also: potency is read from the fitted curve at half-maximal effect. The procedure, abridged:
(§2)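 Quantitative high-throughput screen of the Tox21 10K library in HEK293: cells and RealTime-Glo reagents plated together, compound added at 5 h, luminescence monitored through 40 h at 37 C.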

A short description of assay [5]: qHTS RealTime-Glo MT Cell Viability Assay in HepG2 cells - 40 hour (AID 1224870). Also: nearly all actives have a fitted effect of over 50% in size. Also: potency is read from the fitted curve at half-maximal effect. The procedure, abridged:
(§3)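 HepG2 cells mixed with RealTime-Glo MT reagents (NanoLuc plus cell-permeant prosubstrate) were seeded at 600 cells/well, incubated 5 h at 37 C/5% CO2, then pinned with compounds in DMSO; nonlytic luminescence tracked viability during 40 h treatment.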

A short description of assay [6]: A CellTox Green Cytotoxicity Assay to monitor cytotoxicity in HEK293 cells - 40 hour (AID 1224871). Also: nearly all actives have a fitted effect of over 45% in size. Also: potency is read from the fitted curve at half-maximal effect. The procedure, abridged:
(§4)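 Fluorescence from a DNA-binding dye excluded by viable cells was measured repeatedly in the same HEK293 wells (600 cells/well) during continuous compound exposure at 37 C. Each assay gives one read point: 0, 8, 16, 24, 32 or 40 h.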

The nature of assay [7]: qHTS RealTime-Glo MT Cell Viability Assay in HEK293 cells - 16 hour (AID 1224872). Also: nearly all actives have a fitted effect of over 50% in size. Also: potency is read from the fitted curve at half-maximal effect. As to activity change, negative = cytotoxicity: top concentration of the series differs between compounds. The procedure, abridged: as §2
Assay [8] is described as follows: qHTS RealTime-Glo MT Cell Viability Assay in HepG2 cells - 8 hour (AID 1224873). Also: nearly all actives have a fitted effect of over 55% in size. Also: potency is read from the fitted curve at half-maximal effect. The procedure, abridged: as §3
Assay [9] in a line: qHTS RealTime-Glo MT Cell Viability Assay in HEK293 cells - 40 hour (AID 1224874). Also: nearly all actives have a fitted effect of over 50% in size. Also: potency is read from the fitted curve at half-maximal effect. Conditions: RealTime-Glo luminescence; max response: active compounds read low. The procedure, abridged:
(§5)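 Luminescence, which tracks viable cell number through reduction of the prosubstrate to a NanoLuc substrate, was read over continuous 37 C culture. Cells (600/well) were premixed with reagent and rested 5 h before 23 nL of compound in DMSO was pinned.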

The nature of assay [10]: A CellTox Green Cytotoxicity Assay to monitor cytotoxicity in HEK293 cells - 24 hour (AID 1224875). Also: nearly all actives have a fitted effect of over 45% in size. Also: potency is read from the fitted curve at half-maximal effect. The procedure, abridged:
as §4

Assay [11] in a line: qHTS RealTime-Glo MT Cell Viability Assay in HepG2 cells - 32 hour (AID 1224877). Also: nearly all actives have a fitted effect of over 55% in size. Also: potency is read from the fitted curve at half-maximal effect. The procedure, abridged: as §1
Assay [12] in a line: A CellTox Green Cytotoxicity Assay to monitor cytotoxicity in HepG2 cells - 24 hour (AID 1224878). Also: nearly all actives have a fitted effect of over 45% in size. Also: potency is read from the fitted curve at half-maximal effect. The procedure, abridged:
(§6)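 Real-time cytotoxicity: fluorescence of a cell-impermeant cyanine dye binding DNA of dead HepG2 cells, measured repeatedly (0–40 h) during compound exposure at 37 C. Cells seeded 600/well with reagent, dosed after 5 h.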

Assay [13] in a line: A CellTox Green Cytotoxicity Assay to monitor cytotoxicity in HepG2 cells - 40 hour (AID 1224879). Also: nearly all actives have a fitted effect of over 40% in size. Also: potency is read from the fitted curve at half-maximal effect. The procedure, abridged: as §6
Assay [14] in a line: qHTS RealTime-Glo MT Cell Viability Assay in HEK293 cells - 0 hour (AID 1224880). Also: top concentration of the series differs between compounds; nearly all actives have a fitted effect of over 45% in size. The procedure, abridged: as §5
The nature of assay [15]: A CellTox Green Cytotoxicity Assay to monitor cytotoxicity in HEK293 cells - 32 hour (AID 1224881). Also: nearly all actives have a fitted effect of over 40% in size. Also: potency is read from the fitted curve at half-maximal effect. The procedure, abridged:
as §4

Assay [16] in a line: A CellTox Green Cytotoxicity Assay to monitor cytotoxicity in HepG2 cells - 0 hour (AID 1224882). Also: nearly all actives have a fitted effect of over 35% in size. The procedure, abridged: as §6
Assay [17] can be described thus: qHTS assay to identify small molecule antagonists of the estrogen related receptor (ERR) signaling pathway from Tox21 library (AID 1224848). Also: nearly all actives have a fitted effect of over 50% in size. Also: potency is read from the fitted curve at half-maximal effect. The procedure, abridged:
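First, 2,000 ERR cells per well were plated and held 6 h at 37 C/5% CO2. Next, compounds in DMSO were pinned in and left 18 h at 37 C. Finally, ONE-Glo was added and luminescence read after 30 min at room temperature.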

Assay [18] in a line: qHTS assay to identify small molecule agonists of the estrogen related receptor (ERR) signaling pathway from Tox21 library (AID 1224849; calls by dose curve; also: nearly all actives have a fitted effect of over 15% in size). The following applies: ERR reporter cell line, ONE-Glo luciferase, 18 h; at 92.4 µM (top of the series) unless noted. The procedure, abridged: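 Luminescent agonist read-out (One-Glo, 30-minute room-temperature incubation) following 18-hour compound treatment at 37 C of the ERR cell line, which had been plated 6 hours before dosing.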

Assay [19] can be described thus: A CellTox Green Cytotoxicity Assay to monitor cytotoxicity in HEK293 cells - 0 hour (AID 1224869). Also: nearly all actives have a fitted effect of over 50% in size. The procedure, abridged:
as §4

A short description of assay [20]: A CellTox Green Cytotoxicity Assay to monitor cytotoxicity in HepG2 cells - 16 hour (AID 1224876). Also: nearly all actives have a fitted effect of over 45% in size. Also: potency is read from the fitted curve at half-maximal effect. The procedure, abridged:
as §6

Values without a mark were called inactive. Records with an inconclusive call do not appear. Activity calls are given as the source filed them. Unless noted, calls follow the shape of the dose curve; as a rule, active = well fitted curve in the direction sought with a large enough effect in the repeat runs; inconclusive = weak or mixed curves; inactive = no such curve, though single readings can be large; an effect the other way counts as inactive or inconclusive.
% is scaled to controls: 0 for no effect and ±100 for the full control effect.

As to `CC(C)(C)OO`, the molecule was classed as inactive in [1]. For the same molecule, the Potency entry in [2], in assay [3], in assay [4], in [5], in assay [6] and in assay [7] was “inactive” each time. For the same molecule, the Potency entry in assay [8], in [10], in [11], in assay [12], in [13] and in assay [14] was “inactive” in each case. Further, the Potency entry in [15] and in assay [16] was “inactive” throughout. In addition, the max response in [9] was 12.3%.

`FC(F)(F)c1cccc(C2=CCN(CCc3ccc4ccccc4c3)CC2)c1`: the molecule was called inactive in assay [1]. Besides, the Potency result in [17], in [3], in [4], in assay [19], in assay [5] and in [6] was “inactive” throughout. Moreover, the Potency entry in assay [7], in assay [8], in [10], in assay [20], in assay [11] and in assay [12] was “inactive” throughout. Also, the Potency result in [13], in assay [14], in assay [15] and in [16] was “inactive” each time. The activity change, positive = activation in [18] is -0.643% [at 42.5 µM]. Also, the max response in assay [9] is 2.33%.

For `CC1CCC(C(C)C)C(OC(=O)c2ccccc2N)C1` (stereo not given), the Potency in assay [2] was 88.5 µM (active); in [17], 53.7 µM (active); in assay [4] it was 38.4 µM (active); in [6], 27.2 µM (active); in [7], 34.2 µM (active); in assay [9], 34.2 µM (active). In addition, the Potency in [15] is 38.4 µM (active). The activity change, positive = activation in assay [18] is -55.4%. In addition, the Potency entry in assay [3], in assay [19], in assay [5], in [8], in assay [20] and in assay [11] was “inactive” in each case. The Potency entry in assay [14] and in assay [16] was “inactive” each time.

In the case of `CN(C)c1ccc(N=Nc2ccccc2)cc1`, in assay [1], the call was inactive. Further, the Potency result in assay [3], in [5], in assay [20], in assay [12], in assay [14] and in assay [16] was “inactive” in each case.

`CCCN(CCC)c1c([N+](=O)[O-])cc(S(N)(=O)=O)cc1[N+](=O)[O-]`: the Potency in assay [2] was 89.8 µM (active); in assay [17] it was 48.6 µM (active); in assay [3] it was 43.6 µM (active); in assay [4] it was 18.5 µM (active); in assay [5], 49 µM (active); in [6], 39.7 µM (active). Further, the Potency is 16.5 µM (active) in assay [7]; 24.5 µM (active) in [8]; 23.3 µM (active) in assay [10]; 33.5 µM (active) in assay [20]; 43.6 µM (active) in assay [11]; 13.1 µM (active) in assay [12]. Moreover, in assay [15], the Potency is 26.2 µM (active). In addition, the activity change, positive = activation in [18] is -56.8%. In addition, the Potency result in assay [19], in [14] and in assay [16] was “inactive” in each case.

As to `c1cc[c]([Sb]([c]2ccccc2)[c]2ccccc2)cc1`, in assay [1], the result was inactive. The Potency entry in [3], in assay [19], in [5], in assay [6], in [8] and in assay [10] was “inactive” each time. Also, the Potency entry in assay [20], in assay [11], in [12], in [13], in assay [14] and in assay [15] was “inactive” in each case. For the same molecule, in assay [16], the Potency result was “inactive”. For the same molecule, the Potency in assay [4] and in assay [9] was 54.9 µM (active) throughout.

In the case of `OC(Cc1ccccc1Cl)(Cn1cncn1)C1(Cl)CC1` (stereo not given), the outcome in assay [1] was inactive. Also, the figures for the Potency in assay [17], in assay [4] and in assay [9] were 48.6 µM (active), 49 µM (active) and 49 µM (active), respectively. Further, the activity change, positive = activation in assay [18] was -38.2%. Besides, the Potency entry in [3], in [19], in assay [5], in [8], in assay [10] and in assay [20] was “inactive” throughout. Also, the Potency entry in [11], in [12], in [14] and in assay [16] was “inactive” in each case.

Consider `[Cl][Sn]([c]1ccccc1)([c]1ccccc1)[c]1ccccc1`, for which the Potency in assay [2] was 1.52 µM (active); in assay [17], 0.58 µM (active); in assay [3], 2.61 µM (active); in [4], 0.262 µM (active); in [5], 2.61 µM (active); in [6], 1.65 µM (active). Also, the Potency was 0.293 µM (active) in [7]; 7.37 µM (active) in assay [8]; 0.233 µM (active) in assay [9]; 1.85 µM (active) in [10]; 3.29 µM (active) in assay [20]; 2.61 µM (active) in assay [11]. In addition, the Potency was 2.61 µM (active) in [12], 2.61 µM (active) in [13] and 1.65 µM (active) in assay [15]. In addition, the activity change, positive = activation in assay [18] is -65.5% [at 19 µM]. For the same molecule, the values for the cytotoxicity in assay [19] and in [16] were -13.5% [at 15.8 µM] and 7.07% [at 15.8 µM], respectively. Also, the activity change, negative = cytotoxicity in assay [14] was 1.26% [at 15.8 µM].

The values above are taken from PubChem BioAssay (Tox21).
